# Laboratory results as given in PubChem BioAssay (NCATS).
# Records with an inconclusive call do not appear. Where a call stands in place of a potency, no number is given. Active and inactive are the calls of the source. Calls follow the shape of the dose curve; as a rule, active = well fitted curve in the direction sought with a large enough effect; inconclusive = small, poorly fitted or top-dose-only effect, or another doubt; inactive = no such curve, though single readings can be large; an effect the other way counts as inactive or inconclusive.
# Assays:
# [1] = biological target: Aldehyde dehydrogenase, mitochondrial (Homo sapiens) (UniProt P05091); test: qHTS for Inhibitors of the Aldehyde Dehydrogenase Family (ALDH2) Primary screen (AID 2061308); also: nearly all actives have a fitted effect of over 55% in size
# [2] = biological target: Retinaldehyde dehydrogenase 3 (Homo sapiens) (UniProt P47895); test: qHTS for Inhibitors of the Aldehyde Dehydrogenase Family (ALDH1A3) Primary screen (AID 2061315)
Compound,Potency [1],Potency [2]
C[n+]1cc(C(O)(c2ccccc2)c2ccccc2)n2ccccc21,inactive,inactive
Cc1ccc(S(=O)(=O)Nc2cccc(C(=O)Nc3nc(-c4ccc(Cl)cc4)cs3)c2)cc1,inactive,inactive
COc1cc(OC)cc(C2=Nn3c(nnc3-c3ccccc3OC)SC2)c1,inactive,inactive
Cc1ccc(NS(=O)(=O)c2ccc3c(c2)CCC(C)(C)O3)cc1C,inactive,inactive
COc1cc(O)c(C(CC(=O)N2CCCC2)c2ccc3c(c2)OCO3)c(OC)c1 (stereo not drawn),inactive,inactive
COc1cc(F)c(S(=O)(=O)N2CCCN(S(=O)(=O)c3cccc(NC(C)=O)c3)CC2)c(F)c1,inactive,inactive
CCOc1ccc(CCNC(=O)c2cnon2)cc1OCC,inactive,inactive
Cn1ccc2cc(S(=O)(=O)N3CCN(S(=O)(=O)c4c(F)cccc4F)CC3)ccc21,inactive,inactive
O=C(Nc1cccnc1)c1cccs1,inactive,inactive
COC(=O)c1ccc(Cn2ncc3c4sc(C)cc4n(C)c3c2=O)cc1,inactive,inactive
N=c1c2c(ccn1CCc1ccccc1)Oc1ccc3ccccc3c1C2c1ccccc1 (stereo not drawn),inactive,inactive
Cc1cc(C)nc(NC(=S)N2CCN(c3ncccn3)CC2)c1,inactive,inactive
CC(=O)Nc1cccc([S+](=O)([O-])N2CCCN([S+](=O)([O-])c3cccc(NC(C)=O)c3)CC2)c1,inactive,inactive
C=CC(C)(C)C12CC3C(=O)N4C(CC5(C(C)(C)C=C)c6ccccc6NC45)C(=O)N3C1Nc1ccccc12 (stereo not drawn),inactive,inactive
O=C(Nc1nc(-c2ccccc2)cs1)c1ccccc1S(=O)(=O)Nc1nccs1,inactive,inactive
Cn1c2cc(B(O)O)sc2c2cnn(Cc3ccccc3F)c(=O)c21,inactive,inactive
CC(C)c1ccccc1-c1ncc(F)c(NCc2ccc(-c3cccnc3)s2)n1,inactive,inactive
N#Cc1ccc(-c2ccc(NC(=O)c3cccs3)cn2)cc1,inactive,inactive
O=C(CNC(=O)c1ccncc1)OC(C(=O)Nc1cc(C(F)(F)F)ccc1Cl)c1ccccc1 (stereo not drawn),inactive,inactive
